Pf apPOL block: Pf-apPOL DNA polymerase inhibition. Recombinant Pf-apPOL, molecular beacon fluorescence, 1.5 h. inhibition, % at 10 µM. hit rate 0.25% among 210,000. AID 1794808
mHTT-CaM PPI inh: disrupts binding of mutant huntingtin to calmodulin; P42858; AlphaScreen His-mHTT/GST-CaM binding, luminescence; hit rate 3.6% among 190,000; AID 1671202; inhibition, % at 15 µM;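 note: 0% = both proteins with DMSO and 100% = one protein alone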
Numbers without * were called inactive; i = inactive; · = no result shown. The list is not random: actives were taken first. Their share in the collection is about 3.6%. Cut-off read from the data, not from the text of the source: active = inhibition above about 50%; inactive = the rest.

SMILES | Pf apPOL block | mHTT-CaM PPI inh
Cc1ccc(-c2nc(C(=O)NCc3ccccc3Cl)cs2)n1C | 0 | 59*
CCN(CC)CCC(c1cc(OC)c(OC)c(OC)c1)c1c(OC)cc(OC)c2c1OC(=O)CC2c1ccc(N(C)C)cc1 (configuration not stated) | -6 | 69*
Cc1cccc(NC(=O)C2CCN(c3ncc(-c4ccccc4)cn3)CC2)c1 | 1 | -8
N#CC1=C(N)NC(SCC(=O)Nc2ccc(Br)cc2)=C(C#N)C12CCCCC2 | -8 | 83*
CC(NC(=O)c1cn2c(n1)CCCC2)c1ccc(F)cc1 (configuration not stated) | -8 | 10
COc1cc([N+](=O)[O-])ccc1N1C(=O)C2C3C=CC(O3)C2C1=O (configuration not stated) | -4 | 2
Oc1ccc(/C=N/n2cnnc2)c(O)c1 | · | i
CC(C)(C)C1=CC(=O)c2c(ccc(C(C)(C)C)c2O)C1=O | 3 | 58*
CCOc1ccc(NC(=O)C2CC(=O)N(CCc3c[nH]c4ccc(F)cc34)C2)cc1 (configuration not stated) | 1 | 16
O=C(NC(Nc1ccc([N+](=O)[O-])cc1)C(Cl)(Cl)Cl)c1ccccc1 (configuration not stated) | -8 | 44
CCOc1ccc(C2C(=O)N(C3CCCCC3)CC(=O)N2Cc2ccccc2Cl)cc1OC (configuration not stated) | -7 | 58*
O=S(=O)(Nc1ccc(Nc2ccccc2)cc1)c1ccc(F)cc1 | -3 | 69*
O=[N+]([O-])c1cc([N+](=O)[O-])c2cccnc2c1Nc1ccccc1 | -3 | 13
O=c1oc2ccccc2cc1-c1cccc(N=Cc2ccccc2O)c1 | -3 | 6
COc1ccc(CNC(=O)C2(C)Cc3ccccc3C(=O)N2CCC(C)C)cc1 (configuration not stated) | -2 | -10
COc1ccc(NS(=O)(=O)c2cc(Br)cc3c2N(C(C)=O)CC3)c(OC)c1 | -4 | 25
Cc1nc(Cn2cccc2C(=O)Nc2ccc(F)cc2F)no1 | -1 | -14
CCN(CC)CCCNC(=O)c1noc2c1CCCCC2 | -3 | -6
CCOCCCNC(=O)C(C)C1CCN(S(=O)(=O)c2c(C)noc2C)CC1 (configuration not stated) | -3 | -9
COc1ccc(C(=O)N2CCc3c(c(C(=O)NCc4ccc(Cl)cc4)nn3C)C2)cc1 | -1 | 80*
CC1=C(C(=O)Nc2ccccc2)C(c2ccccc2)n2c(s/c(=C\c3ccco3)c2=O)=N1 (configuration not stated) | 0 | 9
c1ccc(Nc2nc(-c3cccnc3)cs2)nc1 | -5 | 12
COCCCNC(=O)C1CCN(Cc2cc3ccccc3n2Cc2cccc(F)c2)CC1 | 4 | 51*
O=C(Nc1cccc(F)c1)Nc1cccc(Cl)c1 | -7 | -31
O=C(CNC(=O)C1CCCCC1)Nc1ccc([N+](=O)[O-])cc1 | -10 | -1
SMILES | Pf apPOL block | mHTT-CaM PPI inh
COc1cc(N2Cc3ccccc3C2)ccc1/C=C(\C#N)C(=O)NCc1ccco1 | -2 | 18
Cc1ccc(NC(=O)C2CC(=O)N(c3ccc4oc(C)nc4c3)C2)c(C)c1 (configuration not stated) | -7 | -3
N#CCCn1c2c(c3ccccc31)CCCC2 | -8 | 22
O=C(C[C@H]1C(=O)N(c2ccc(Br)cc2)C[C@@H]1Cc1ccccc1)Nc1ccccc1 | -5 | 51*
c1ccc(-c2nnc(-c3ccncc3)o2)cc1 | -2 | -4
COc1ccc(-c2cc3nc4c(c(=O)n3[nH]2)CN(C(=O)Cc2cccc(C)c2)CC4)cc1 | 4 | 37
CCOc1ccc(NC(=O)C2CCN(c3nccnc3Oc3ccccc3)CC2)cc1 | 2 | 2
Cc1ccc(CN2C(=O)Cn3cccc3C2C(=O)NC2CCCC2)cc1 (configuration not stated) | -4 | 0
CC(C)NC(=O)N1CCCC(c2cccc(C(=O)NCCN3CCOCC3)c2)C1 (configuration not stated) | -3 | -4
Cc1ccccc1CSCC(=O)Nc1cccnc1 | -7 | -1
Cc1sc2ccn(C)c(=O)c2c1C(=O)N1CCCCC1 | -3 | -7
CCSc1sc(CC)cc1C1C(C(=O)Nc2cccnc2)=C(C)NC2=C1C(=O)CCC2 (configuration not stated) | 1 | 32
CCOc1ccc(NC(=O)NC2CCN(c3nc4ccccc4n(CC)c3=O)CC2)cc1 | -5 | 5
O=[N+]([O-])c1ccc(N=Cc2cc3c(cc2[N+](=O)[O-])OCO3)c(Br)c1 | -7 | 4
CC(=O)N(C(C)=O)c1ncc2c([nH]c3ccccc32)c1C#N | -3 | 83*
C=CCn1c(NC(=O)c2ccccc2)nc2ccccc21 | 1 | 54*
O=C(COc1ccccc1)NCCNc1ccc(Nc2ccccn2)nn1 | -10 | 87*
O=C1Nc2cc(C(=O)N3CCN(c4ccccn4)CC3)ccc2SC1N1CCOCC1 (configuration not stated) | -20 | 3
O=C(Nc1ccc(Nc2ccccc2)cc1)C1CC1c1ccccc1 (configuration not stated) | -11 | 88*
CCC1CCCCN1C(=O)NC1(C(F)(F)F)Oc2ccccc2O1 (configuration not stated) | -5 | 0
CCCN(C)Cc1nc2nc(C)cc(N3CCCCCC3)n2n1 | -7 | 19
CC(=O)Nc1cccc(N=Cc2cc(Cc3ccccc3)cc([N+](=O)[O-])c2O)c1 | -7 | 51*
CSc1ccc(C(=O)O)s1 | 88* | 2
CCC1=NN(C(=O)c2ccc(C)cc2)C(O)(c2ccc(Br)cc2)C1 (configuration not stated) | 20 | 70*
O=C(NCc1cccc(F)c1)C1CCN(c2cncnc2N2CCCC2)CC1 | -9 | 17
SMILES | Pf apPOL block | mHTT-CaM PPI inh
COc1ccccc1C(=O)COC(=O)CCN1C(=O)c2ccccc2C1=O | -6 | 4
CCCCN1C(=O)CN(C2CCCCC2)C(=O)C1c1ccc(OCCC)c(OC)c1 (configuration not stated) | -10 | 53*
O=C(CN(Cc1ccccc1)S(=O)(=O)c1ccc(Cl)cc1)N1CCOCC1 | -11 | 6
CN(C)c1ccc(Nc2nc(-c3ccc(Cl)c(Cl)c3)cs2)cc1 | -1 | 82*
COc1ccccc1C(=O)NC(C)c1nc2ccccc2n1Cc1ccccc1F (configuration not stated) | -1 | 55*
O=C(CSc1nc(-c2ccccc2)cn1-c1ccccc1)NC(=O)Nc1ccccc1 | 0 | ·
COc1ccc(-c2cc(C(=O)Nc3cnn(Cc4ccc(Cl)cc4Cl)c3)no2)cc1 | -6 | 0
Cn1nc(C(=O)NCc2ccc(F)cc2)c2c1CCN(C(=O)c1ccc(Cl)cc1)C2 | -13 | -10
Cc1ccc(CNC(=O)C2CCCN(S(=O)(=O)N3CCC(C)CC3)C2)cc1 (configuration not stated) | 11 | -9
CC(C)c1ccc(S(=O)(=O)N=C2C=CC(=O)C=C2)cc1 | 1 | 86*

Screening data from PubChem BioAssay.
